Compound activity from PubChem.
This is a sample that favours compounds with a hit; in the whole collection about 3.9% have one here.
CDK5 p35 inh: CDK5/p35 (human) kinase inhibition; AID 488839; Recombinant CDK5/p35, ADP-Glo luminescence, 60 min; Q00535+Q15078; inhibition, % at 10 µM; hit rate 0.01% among 330,000;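 active = highest replicate inhibition of at least 50% and at least 75% of replicates reaching 50%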
Target sequence (Q00535 whole entry, looked up): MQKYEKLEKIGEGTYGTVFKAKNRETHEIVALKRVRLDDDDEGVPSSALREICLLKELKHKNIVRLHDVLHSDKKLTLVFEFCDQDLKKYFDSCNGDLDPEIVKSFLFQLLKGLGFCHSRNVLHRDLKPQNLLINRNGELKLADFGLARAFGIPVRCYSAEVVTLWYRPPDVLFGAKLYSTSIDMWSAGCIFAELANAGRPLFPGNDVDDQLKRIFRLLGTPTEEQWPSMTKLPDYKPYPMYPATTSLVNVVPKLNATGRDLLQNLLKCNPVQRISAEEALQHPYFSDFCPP
Target sequence (Q15078 whole entry, looked up): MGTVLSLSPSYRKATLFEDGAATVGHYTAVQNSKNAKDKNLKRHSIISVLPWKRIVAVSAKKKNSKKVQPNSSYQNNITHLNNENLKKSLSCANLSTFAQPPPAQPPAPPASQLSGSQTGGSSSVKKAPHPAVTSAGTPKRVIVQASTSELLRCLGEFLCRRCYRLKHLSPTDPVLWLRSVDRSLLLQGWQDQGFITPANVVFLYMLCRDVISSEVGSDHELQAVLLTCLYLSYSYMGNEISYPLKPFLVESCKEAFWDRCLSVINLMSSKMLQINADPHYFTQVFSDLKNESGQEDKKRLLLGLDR
NSD2 inh: NSD2 (human) methyltransferase inhibition | hit rate 0.54% among 310,000 | inhibition, % at 12.5 µM | NSD2 peptide methylation, AlphaScreen, 120 min; in the data active = inhibition above about 50%
N-glyco inh: N-linked glycosylation inhibition. reporter increase, % at 12.5 µM. hit rate 0.23% among 360,000. D54 ERlucT glycosylation luciferase reporter, 24 h; percent of 100 nM tunicamycin response;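 active = mean luciferase reporter signal, scaled so untreated is 0 and the glycosylation-blocking control 100, at or above a set limit in every replicate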;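 also: luciferase carries N-glycosylation sites so blocking glycosylation raises the light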
Mot1-301 SUMO: blocks SUMOylation pathway, rescuing yeast Mot1-301 growth; hit rate 1% among 320,000; growth rescue, % at 18.8 µM; AID 2716; S. cerevisiae Mot1-301 growth rescue, ATP luminescence, 38.5C; percent above DMSO median, 100 means doubled;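 active = every valid replicate shows activation above 250% relative to neutral control wells; inactive = the rest, any valid replicate at or below 250%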
ALR inh: human ALR oxidase inhibition via reduced H2O2; P55789; purified ALR, DTT oxidation, H2O2 HRP-luminol luminescence; inhibition, % (no concentration beside the values); hit rate 3.8% among 290,000; AID 485317;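 active = mean replicate inhibition above about 79%, with every replicate also reaching it, limit read from the data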
CASP6 VEID inh: blocks human caspase-6 cleavage activity; P55212; purified caspase-6, Z-VEID-R110 cleavage fluorescence; inhibition, % at 12.5 µM; hit rate 0.53% among 350,000;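 active = mean inhibition across replicates at least about 35%, with every replicate also reaching that limit, limit read from the data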
Hits are given with their value; 0 = inactive; - = no result given; + = active, no number.

SMILES | CDK5 p35 inh | NSD2 inh | N-glyco inh | Mot1-301 SUMO | ALR inh | CASP6 VEID inh
Cc1cc(Br)ccc1OCCCCNCCO | 0 | 0 | 0 | 0 | 0 | -
CCCNC(=O)C[C@@H]1CC[C@@H]2[C@@H](COc3ccc(NC(=O)NCCC)cc3C(=O)N2C)O1 | - | - | - | - | - | 0
COc1ccc(CNC(=O)CN(Cc2ccc(OC)cc2)C(=O)CCC(=O)Nc2nccs2)cc1 | 0 | 0 | 0 | 0 | 0 | 0
S=c1[nH]ncn1/N=C/c1ccccc1 | 0 | 0 | 0 | 0 | 98 | -
CC(=O)c1ccc(NC(=O)/C(=C\c2ccccc2)NC(=O)/C=C/c2ccccc2)cc1 | 0 | 0 | 0 | 0 | 0 | -
Cc1ccc(Nc2c(N)c(=O)oc3ccccc23)cc1 | 0 | 0 | 0 | 0 | - | -
CCN(CC)C(=O)CSC1=N/C(=C/c2ccco2)C(=O)N1c1ccc(OC)c(Cl)c1 | 0 | 0 | 0 | 0 | 97.5 | 0
COc1cc(SC#N)ccc1N=Cc1c(C)[nH]n(-c2ccc(C)cc2C)c1=O | 0 | 0 | 0 | 0 | 99.1 | -
Cc1cc(C)c2c(=O)[nH]c(SCC(=O)Nc3ccccc3)nc2n1 | 0 | 0 | 0 | 0 | 0 | -
Cc1ccc(-c2nc3cnccn3c2Nc2ccc3c(c2)OCCO3)o1 | 0 | - | 0 | 0 | 99 | -
Cc1ccc(NC(=O)CCS(=O)(=O)c2cc3[nH]c(=O)c(=O)[nH]c3cc2C)cc1 | 0 | 0 | 0 | 0 | 0 | 37
Cc1ccc(C)n1/N=C1/NC(=O)CS1 | 0 | 144 | 0 | 0 | 0 | -
O=C(CN1C(=O)NC2(CCCC2)C1=O)Nc1cc(Cl)ccc1N1CCOCC1 | 0 | 0 | 0 | 0 | 0 | 0
Cc1ccc(O)c(Nc2nc(-c3ccccc3)nc3ccccc23)c1 | 0 | 0 | 0 | 0 | 0 | 0
CNc1c(N)c(=O)oc2ccccc12 | 0 | 0 | 0 | 0 | 92.5 | 0
Cc1nc(C)c(-c2csc(N)n2)s1 | 0 | 0 | 0 | 0 | 91 | 0
Cn1c(SCC(=O)N2CCOCC2)nnc1-c1ccco1 | 0 | 0 | 0 | 352.7 | 0 | -
Cc1ccc2nc(-c3ccccc3O)c(Nc3ccc4c(c3)OCCO4)n2c1 | 0 | 0 | 0 | 0 | 0 | 0
O=C(Nc1ccc(F)cc1)N[C@@H]1CC[C@@H](CCn2cc(C3(O)CCCC3)nn2)O[C@@H]1CO | - | - | - | - | - | 0
CN1/C(=C\C(=O)COC(=O)c2ccc(O)cc2)C(C)(C)c2ccccc21 | 0 | 0 | 0 | 0 | 0 | 0
CCCC1CC(CSc2ncn[nH]2)OC1=O (stereo unspecified) | 0 | 0 | 0 | 0 | 0 | 0
COc1cccc(-c2ccc([C@H]3[C@@H](CO)N4CCCCN(C(=O)c5ccc6c(c5)OCO6)C[C@H]34)cc2)c1 | - | - | - | - | - | 0
CC(C)NC(=O)N(C)C[C@H]1OCCCC[C@H](C)Oc2ccc(NS(=O)(=O)c3cccs3)cc2C(=O)N([C@@H](C)CO)C[C@@H]1C | - | - | - | - | - | 0
O=C(C[C@@H]1CC[C@@H]2[C@H](COC[C@@H](O)CN2Cc2cccc(F)c2)O1)NCCc1ccncc1 | - | - | - | - | - | 0
Oc1c(/C=N/c2ccccn2)sc2ccccc12 | 0 | 0 | 0 | + | 0 | 0
SMILES | CDK5 p35 inh | NSD2 inh | N-glyco inh | Mot1-301 SUMO | ALR inh | CASP6 VEID inh
S=C(NCCN1CCCCC1)Nc1ccc(Br)cc1 | 0 | 0 | 0 | 348 | 0 | 0
CC(C)n1c(O)c(/C=C2\C=Nc3ccccc32)sc1=Nc1ccccc1 | 0 | 0 | 0 | 0 | - | -
COc1ccc(/C=C2\COc3ccccc3C2=O)cc1OC | 0 | 0 | 36 | 0 | 0 | -
C[C@@H]1CN([C@@H](C)CO)C(=O)Cc2cc(NC(=O)C3CC3)ccc2O[C@H]1CN(C)Cc1ccc(C(=O)O)cc1 | - | - | - | - | - | 0
CC1=N/C(=C/c2ccco2)C(=O)O1 | 0 | 119.0 | 0 | - | - | 0
O=C(O)c1ccc(NC(=S)NC(=O)c2cccc(COc3ccccc3)c2)cc1 | 0 | 0 | 0 | - | 96.9 | 0
COC(=O)C(C(=O)OC)C(CC(=O)c1ccc(C)cc1)c1cc(OC)c(OC)c(OC)c1 (stereo unspecified) | 0 | 0 | 0 | 0 | 97 | 0
C[C@@H]1CCCCO[C@@H](CN(C)C(=O)c2ccccc2)[C@@H](C)CN([C@@H](C)CO)C(=O)c2cc(NS(=O)(=O)c3ccc(F)cc3)ccc2O1 | - | - | - | - | - | 0
Oc1c(Br)cc(Br)c(/C=N/n2c(-c3ccccc3)n[nH]c2=S)c1Br | 0 | 0 | 0 | 0 | 85 | 0
COc1ccc(S(=O)(=O)N(CCc2ccccc2)CC(=O)N2CCOCC2)cc1 | 0 | - | 0 | 0 | 99 | -
Cc1c(C(=O)c2ccc(F)cc2F)c2ccccn2c1CCC#N | 0 | 0 | 0 | 0 | - | 0
C[C@@H]1CN([C@H](C)CO)C(=O)c2cc(NC(=O)c3ccncc3)ccc2O[C@@H]1CN(C)Cc1ccccc1 | - | - | - | - | - | 0
C[C@@H]1CCCCO[C@@H](CN(C)C(=O)NC2CCCCC2)[C@@H](C)CN([C@@H](C)CO)C(=O)c2cc(NS(=O)(=O)c3ccc(F)cc3)ccc2O1 | - | - | - | - | - | 0
CCN1/C(=C/c2ccc3ccccc3[n+]2CCCS(=O)(=O)[O-])C=Cc2cc(C)ccc21 | 0 | - | 0 | 0 | 0 | 0
O=C(c1ccccc1F)N1C[C@H]2[C@@H](c3ccccc31)[C@H](CO)N2C(=O)c1ccncc1 | - | - | - | - | - | 0
O=C(CSc1ccc2ccccc2c1)NCCCN1CCCC1=O | 0 | 0 | 0 | 0 | 100 | 0
CN(C)c1ccc(C=Nc2ccc(N(C)C)cc2)cc1 | 0 | 0 | 0 | 0 | 97 | -
CCC(=O)Nc1ccc2c(c1)OC[C@@H](C)N(C(=O)CC1CC1)C[C@@H](C)[C@H](OC)CN(C)C2=O | - | - | - | - | - | 0
Cc1noc(C)c1C(=O)Nc1ccccc1N1CCCC1 | 0 | 0 | 0 | 0 | 94 | 0
CCOC(=O)c1oc2ccccc2c1CN1CCN(c2ccccc2)CC1 | 0 | 0 | 0 | 0 | 94.0 | -
O=C(Cn1c(C(F)(F)F)nc2ccccc21)c1ccc(F)cc1 | 0 | 0 | 0 | 0 | 92.3 | -
CCOC(=O)CC(=O)CSc1nc2c(sc(=S)n2-c2ccc(OCC)cc2)c(=O)[nH]1 | 0 | 0 | 0 | 0 | 96 | 0
Cc1ccccc1OC1(C)CCN(Cc2ccc(-c3ccccn3)cc2)C1 (stereo unspecified) | - | 0 | 0 | - | - | 84.5
CN(C)c1ccc(CNC(=O)C2CCN(S(=O)(=O)c3ccc4c(c3)CCCC(=O)N4)CC2)cc1 | 0 | 0 | 0 | 0 | 98 | 0
Cc1ccc(S(=O)(=O)N/N=C/c2ccc(O)c(O)c2)cc1[N+](=O)[O-] | 0 | 0 | 0 | 0 | 99 | 0
SMILES | CDK5 p35 inh | NSD2 inh | N-glyco inh | Mot1-301 SUMO | ALR inh | CASP6 VEID inh
CN(C)c1ccc(NC(=O)CSc2nc3c(c(=O)[nH]2)CCCC3)cc1 | 0 | 0 | 0 | 0 | 96 | 0
CCn1c2ccccc2c2cc(/C=N/n3cn[nH]c3=S)ccc21 | 0 | 0 | 0 | 0 | 98 | -
O=[N+]([O-])c1ccc(S(=O)(=O)N2CCN(C3CCN(Cc4ccccc4)CC3)CC2)cc1 | 0 | 0 | 0 | 379 | 0 | 0
Cc1ccc(S(=O)(=O)CCSc2cccc(C(=O)Nc3ccccc3C(=O)O)c2)cc1 | 0 | 0 | 0 | 0 | 98.7 | -
C[C@@H]1CN([C@@H](C)CO)C(=O)c2cc(NC(=O)Nc3ccc(C(F)(F)F)cc3)ccc2O[C@@H](C)CCCCO[C@@H]1CN(C)Cc1ccccc1 | - | - | - | - | - | 0
CCCNC(=O)N1C[C@@H](O)COC[C@@H]2O[C@@H](CC(=O)N3CCOCC3)CC[C@H]21 | - | - | - | - | - | 0
N#C/C(=C\c1cccc(Cl)c1)C(=O)c1ccccc1 | 0 | 0 | 0 | 0 | 95.7 | 0
CCn1c(CNc2ccc(Cl)cc2)nnc1SCCN1CCCCC1 | 0 | 0 | 0 | - | 98.0 | -
S=c1[nH]nc(C2CCCCC2)n1/N=C/c1cccs1 | 0 | 0 | 0 | - | 96 | -
COCCCOc1ccnc(CS(=O)c2nc3ccccc3[nH]2)c1C (stereo unspecified) | 0 | - | 0 | 0 | 0 | 0
CCN1/C(=C/c2ccc3ccccc3[n+]2CC)C=Cc2ccccc21 | 0 | - | 85 | 0 | 0 | -
